# Results with a measured potency or affinity are listed apart. Results filed as inconclusive are left out. Active and inactive are the calls of the source.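 Rule for the calls: active = in every test run, a fitted half-maximal concentration for signal decrease at or below twice the highest tested concentration; inconclusive = runs disagree, flat 30 to 70% decrease, or poor fit; inactive = the rest.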
# Test: activation of miR-122 Renilla sensor silencing – cell-based, Huh7 psiCHECK-miR122, Renilla luciferase, cherry-picked, dose response (AID 651956);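 note: Renilla luciferase from a miR-122 sensor reporter so lower signal means miR-122 activation; 0% = median neutral control wells and -100% = median positive control wells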
# Conditions: Huh7 psiCHECK-miR122 Renilla luciferase reporter, 48 h; series mostly up to 35 µM; activity change, negative = signal decrease: at the top concentration
Compound,"activity change, negative = signal decrease",outcome
CC(=O)N1[C@H](CO)[C@@H](c2ccccc2)[C@H]1CN(C(=O)NC(C)C)C1CCCC1,8.18% (inactive),–
COCC(=O)Nc1ccc2c(c1)C(=O)N(C)[C@@H]1CC[C@@H](CC(=O)NC3CCCC3)O[C@H]1CO2,156% [at 30 µM] (inactive),–
CC(C)C(=O)Nc1ccc2c(c1)C(=O)N(C)[C@@H]1CC[C@H](CC(=O)NCC3CC3)O[C@H]1CO2,-7.96% (inactive),–
COCC(=O)N1[C@H](CO)[C@H]2c3ccccc3N(C(=O)C3CC3)C[C@H]21,0% (inactive),–
O=C(Nc1ccc(Cl)c(C(F)(F)F)c1)c1ccco1,57.4% (inactive),–
CCOc1ccc(CCNC(=O)C2CCN(S(=O)(=O)N3CCC(C)CC3)CC2)cc1OCC,9.19% (inactive),–
COc1ccc(CN2CCOC2=O)cc1OC,60.2% (inactive),–
COCC(=O)Nc1ccc2c(c1)C(=O)N(C)[C@@H]1CC[C@H](CC(=O)N3CCc4ccccc4C3)O[C@H]1CO2,-21.2% (inactive),–
CCOC(=O)C1CN(S(=O)(=O)c2ccccc2)CCN1S(=O)(=O)c1ccccc1 (centres undefined),19.2% (inactive),–
CCNC(=O)Nc1ccc2c(c1)C(=O)N(C)[C@H]1CC[C@H](CC(=O)NCCN3CCCC3)O[C@@H]1CO2,16.7% (inactive),–
COc1ccc(NC(=O)N(C)C[C@H]2Oc3cc(C#CCC(C)C)ccc3S(=O)(=O)N([C@@H](C)CO)C[C@H]2C)cc1,-109% (inactive),–
CN1C(=O)c2cc(NC(=O)c3cccc(F)c3)ccc2OC[C@@H]2O[C@H](CC(=O)NC3CCC3)CC[C@@H]21,–,inactive
CN1CCN(c2ccc(Cl)cc2NC(=O)c2ccc(S(=O)(=O)N3CCCCCC3)cc2)CC1,-22.6% (inactive),–
CC(=O)Nc1ccc2c(c1)C(=O)N(C)[C@H]1CC[C@H](CC(=O)NC3CCCCC3)O[C@@H]1CO2,-8.52% (inactive),–
Cc1ccc(-c2noc(CCC(=O)Nc3ccccc3C)n2)cc1,-15.5% (inactive),–
COc1ccc(OC)c(Nc2cc(C)nc3ccc(C)cc23)c1,-95.2% (inactive),–
CC(=O)Nc1ccc(-c2cc(-c3ccc(NC(C)=O)cc3)nc(-c3ccc(NC(C)=O)cc3)n2)cc1,63.9% (inactive),–
O=C(c1cccnc1)N1C[C@H]2[C@@H](c3ccccc31)[C@H](CO)N2C(=O)Nc1ccccc1,-24.8% (inactive),–
C[C@H]1CN([C@@H](C)CO)S(=O)(=O)c2ccc(C#CC3CCCCC3)cc2O[C@@H]1CN(C)C,-91.8% (inactive),–
CO[C@H]1CN(C)C(=O)c2cc(NC(C)=O)ccc2OC[C@@H](C)N(C(=O)CC2CC2)C[C@H]1C,-10% (inactive),–

Compound,"activity change, negative = signal decrease",outcome
CCCCNC(=O)Nc1nnc(-c2ccc(OCC)cc2)o1,-1.33% (inactive),–
Cc1cc(C(=O)Nc2ccc3c(c2)C(=O)N(C)[C@H]2CC[C@@H](CC(=O)N[C@@H](C)c4ccccc4)O[C@H]2CO3)no1,108% (inactive),–
CCCCNc1cc(C)nc(NCc2ccccc2)n1,-59.7% (inactive),–
C[C@@H]1CN([C@@H](C)CO)S(=O)(=O)c2ccc(-c3ccccc3F)cc2O[C@@H]1CN(C)Cc1cccnc1,-68.3% (inactive),–
CNC(=O)C[C@@H]1CC[C@@H]2[C@@H](COc3ccc(NC(=O)NC(C)C)cc3C(=O)N2C)O1,13.3% (inactive),–
CO[C@@H]1CN(C)C(=O)c2ccc(NS(=O)(=O)c3ccc(C)cc3)cc2OC[C@@H](C)N(C(=O)NC(C)C)C[C@H]1C,99% (inactive),–
COC(=O)C[C@H]1CC[C@@H]2[C@@H](COc3ccc(NC(=O)c4cnccn4)cc3C(=O)N2C)O1,-5.79% (inactive),–
COC(=O)C[C@@H]1CC[C@H]2[C@@H](COc3ccc(NC(=O)c4ccc(F)c(F)c4)cc3C(=O)N2C)O1,134% (inactive),–
Cc1ccccc1NC(=O)Nc1ccc2c(c1)C(=O)N(C)[C@H]1CC[C@@H](CC(=O)O)O[C@H]1CO2,387% [at 30 µM] (inactive),–
CC(=O)N1[C@H](CN(C(=O)c2ccc(F)cc2)C(C)C)[C@H](c2ccccc2)[C@@H]1CO,111% (inactive),–
COCCNC(=O)C[C@H]1CC[C@@H]2[C@H](COc3ccc(NC(=O)c4cnccn4)cc3C(=O)N2C)O1,42% [at 30 µM] (inactive),–
CCCCC(=O)OCC(=O)c1[nH]c(C)c(C(=O)OCC)c1C,-21.6% (inactive),–
CCCCC(=O)NC(c1ccccc1OC)c1ccc2cccnc2c1O (centres undefined),4.09% (inactive),–
COC(=O)C[C@H]1CC[C@H]2[C@H](COc3ccc(NC(=O)c4cccc(F)c4)cc3C(=O)N2C)O1,220% (inactive),–
O=C(c1cccc(F)c1)N1C[C@@H]2[C@H](c3ccccc31)[C@H](CO)N2C(=O)Cc1ccccc1,4.17% (inactive),–
COc1nnc(-c2ccc(N3CCOCC3)c(NC(=O)c3ccccc3)c2)c2ccccc12,60.5% (inactive),–
COc1cccc(CNC(=O)C[C@H]2CC[C@@H]3[C@@H](COc4ccc(NC(C)=O)cc4C(=O)N3C)O2)c1,6.67% (inactive),–
CN(C[C@H]1N[C@@H](CO)[C@@H]1c1ccc(C2=CCCC2)cc1)C(=O)c1ccccn1,209% (inactive),–
CO[C@@H]1CN(C)C(=O)c2cc(NC(=O)NC(C)C)ccc2OC[C@H](C)N(Cc2cncnc2)C[C@H]1C,40.5% (inactive),–

# Reference: PubChem BioAssay AID651956 (Broad Institute, 2012)
